We go through 39 sequences from the OligoGym collection.
Also: reference of the scale not given here.

In one experiment the target is SURF1. Briefly: pooled miR-30 sensor sort-seq; sequence = guide strand. To be noted: shRNA.
Consider TTCCTCAGAGTAACTCTGGTTT, for which the sensor-assay potency score (higher = more potent) is -0.24.

The sequence TTTCTTAAACCACAGGTAGGAT returned a sensor-assay potency score (higher = more potent) of -0.803.

The sequence TTGTGGCAGATGCTTCTGCTGC displayed a sensor-assay potency score (higher = more potent) of -1.64.

TCTGTCAGCCTCACCATCCCAA showed a sensor-assay potency score (higher = more potent) of -0.843.

With TCAGGATTCACTTTCTTCCTGG, the sensor-assay potency score (higher = more potent) came to 0.148.

Another experiment addresses SYBU. The experiment is described as above. To be noted: shRNA.
Turning to TTCTGCATCCACATTGGCGTAG, the sensor-assay potency score (higher = more potent) was -0.476.

Regarding TTAAATGGAAACACTAATCTTT, the sensor-assay potency score (higher = more potent) is 0.258.

TTTGATTCCTTCTTATATCGAG showed a sensor-assay potency score (higher = more potent) of 0.632.

TTGTAGGAGCCTGAGTTGCTAC returned a sensor-assay potency score (higher = more potent) of -1.24.

Consider TAACAGTTTAAGAACAAACAAG, for which the sensor-assay potency score (higher = more potent) is -1.43.

For TCACCAACCATTCCAATCGTGC, the sensor-assay potency score (higher = more potent) is -1.21.

In turn, TCATCGAACAAATCTGTGCTGT gave a sensor-assay potency score (higher = more potent) of -0.248.

As for TAAAATCAGCTTCACTACCTGG, the sensor-assay potency score (higher = more potent) was -0.495.

TTCGATGACCTGTTTGAGCTGT gave a sensor-assay potency score (higher = more potent) of 0.425.

Regarding TTCACCAACCATTCCAATCGTG, the sensor-assay potency score (higher = more potent) turned out to be 0.00982.

In turn, TTGATTCCTTCTTATATCGAGA had a sensor-assay potency score (higher = more potent) of -0.708.

For the sequence TTGCATGAACTTCTGCATCCAC, the sensor-assay potency score (higher = more potent) worked out at 0.0297.

A further experiment addresses SYCP2L. Described as above. To be noted: shRNA.
On to TTCATCACCGCTTCCTTCGGAA, for which the sensor-assay potency score (higher = more potent) is -0.0578.

Take AATATCTTTATCTTCTCCGTTT: the sensor-assay potency score (higher = more potent) is -0.529.

In turn, TTCATGACTTCTTTGTAGCTGA displayed a sensor-assay potency score (higher = more potent) of 0.227.

Consider ATCTTCTATAACACAAATCAGC, for which the sensor-assay potency score (higher = more potent) is -1.67.

The sequence TTATTGATCTGTCAAGACGGTA yielded a sensor-assay potency score (higher = more potent) of -0.997.

Sequence TTCTTTGTAGCTGATAATCATG showed a sensor-assay potency score (higher = more potent) of -1.28.

TATATAAAAAGTGACACTCTGA displayed a sensor-assay potency score (higher = more potent) of -0.257.

In turn, TTCTATAACACAAATCAGCGAC registered a sensor-assay potency score (higher = more potent) of -0.297.

The sequence TTGGTCACCAAGTCTGTTGTTT yielded a sensor-assay potency score (higher = more potent) of -0.185.

The sequence TAGGTTTTTCTTCATCTTCTGA came in with a sensor-assay potency score (higher = more potent) of -0.679.

In turn, TTGATTGTTGTGACTTAGCAAA gave a sensor-assay potency score (higher = more potent) of -1.27.

For another experiment, the target named is SYN3. Described as above. To be noted: shRNA.
The sequence TCGATCACCAACAGGATCCTGG returned a sensor-assay potency score (higher = more potent) of -0.321.

Take TTTTGGAGACAACAAGGTCGGC: the sensor-assay potency score (higher = more potent) is -0.766.

For TAATCTCTGCCATCCTTGCTGT, the sensor-assay potency score (higher = more potent) is -0.283.

TTTCTGGATGCGGATGTCGTAC returned a sensor-assay potency score (higher = more potent) of -1.02.

As to TTTGGAGACAACAAGGTCGGCC, the sensor-assay potency score (higher = more potent) was -0.0801.

TAGTTGGATCCAATTTTCTGGA had a sensor-assay potency score (higher = more potent) of -1.06.

On to TTCCACATGCTCTCCAATCAGC, for which the sensor-assay potency score (higher = more potent) was -0.957.

As for TTGGCCTCGTCTTCACTTGGGG, the sensor-assay potency score (higher = more potent) is -0.142.

TTGTAGACGGAGTAGAGAGAGT showed a sensor-assay potency score (higher = more potent) of -1.24.

In turn, TTTGCTGCTGTGGAGATCCGGA displayed a sensor-assay potency score (higher = more potent) of -0.473.

In turn, TTCCACTTTGATCTTTCCCATT registered a sensor-assay potency score (higher = more potent) of -1.45.
